Measured values taken from PubChem BioAssay (NCATS).
Several values for one entry are separate records, joined by “and”; a condition that tells them apart may be missing. Identical values can stand only once. Results filed as inconclusive are left out. A call without a number means that no potency is given here. The source holds several records for some structures; these can differ, active in one and inactive in another. Activity calls are given as the source filed them. The call rests on the fitted dose curve; in most records, active means well fitted curve in the direction sought with a large enough effect; inconclusive means small, poorly fitted or top-dose-only effect, or another doubt; inactive means no such curve, though single readings can be large; an effect the other way counts as inactive or inconclusive.

Assays:
[1] = P-glycoprotein substrates identified in KB-3-1 adenocarcinoma cell line, qHTS therapeutic library screen (AID 1346986); conditions: KB-3-1 parental cells viability, CellTiter-Glo, 72 h; series mostly up to 44.5 µM; further: nearly all actives have a fitted effect of over 60% in size;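 further: potency means the concentration at half of the fitted maximal effect; potency is for cytotoxicity meaning loss of cell viability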
Method in brief: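 Viability read by CellTiter-Glo after 72 h compound exposure in dose-response of KB-3-1 and KB-8-5-11 (P-gp-high) cells. Hits needed AC50 < 10 uM, >50% maximum response and curve class -1.1 to -2.4. Cherry-picks retested ± tariquidar, including pcDNA/MDR-19 HEK-293 pair.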

[2] = P-glycoprotein substrates identified in KB-8-5-11 adenocarcinoma cell line, qHTS therapeutic library screen (AID 1346987); conditions: KB-8-5-11 (P-gp overexpressing) viability, CellTiter-Glo, 72 h; series mostly up to 44.5 µM; further: nearly all actives have a fitted effect of over 65% in size; further: potency means the concentration at half of the fitted maximal effect
Method in brief: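 Compounds are pinned in dose-response onto KB-8-5-11 cells (500 cells/well, colchicine-free medium) and left 72 h at 37 degree C. CellTiter-Glo luminescence then yields AC50 values.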

[3] = NS1 protein of Zika virus - qHTS assay to identify small molecule inhibitors in human HEK 293 cells (AID 1347053); conditions: HEK293 ZIKV MR766 infection, NS1 TR-FRET, 24 h; series mostly up to 46.1 µM; further: nearly all actives have a fitted effect of over 55% in size
Method in brief: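 In this cell-based screen, HEK 293 cultures received compound for one hour before Zika MR766 at MOI = 0.5. NS1 was quantified 24 hours later by TR-FRET, normalized to virus-free wells and infected wells.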

For `COC(=O)Nc1ccc(-c2nc(N3CCOCC3)c3cnn(C4CCN(C(=O)OC)CC4)c3n2)cc1`, the Potency [1] was 1.64 µM (active) and the Potency [2] was 469 nM (active) and 1.46 µM (active).

With `CCCCC[C@H](O)C=C[C@H]1[C@H](O)CC(=O)[C@H]1CC=CCCCC(=O)O` the Potency [1] was “inactive” and the Potency [2] was “inactive”.

For `COc1nc(C)cnc1NS(=O)(=O)c1cccnc1-c1ccc(-c2nnco2)cc1`, the Potency [1] was “inactive”, the Potency [2] was “inactive” and the Potency [3] was “inactive”.

In the case of `COC(=O)[C@H](c1ccccc1Cl)N1CCc2sccc2C1`, the Potency [1] was “inactive”, the Potency [2] was “inactive” and the Potency [3] was “inactive”.

For `Cc1ccc(NC(=O)c2ccc(CN3CCN(C)CC3)cc2)cc1Nc1nc(-c2cccnc2)cs1`, the Potency [1] was “inactive”.

For `CN(C)c1ccc(-c2nc3ncc(Cl)c(N4CCN(CC(=O)Nc5nccs5)CC4)c3[nH]2)cc1`, the Potency [1] was “inactive” and the Potency [2] was “inactive”.

With `O=C(NC[C@H](O)CO)c1ccncc1Nc1ccc(I)cc1F` the Potency [1] was “inactive” and the Potency [2] was “inactive”.

With `CC1(COc2ccc3c(c2)ncn3-c2ccc3cccc(N4CCC(N)CC4)c3n2)COC1` the Potency [1] was 10.3 µM (active).

In the case of `CC[C@H](NC(=O)[C@H](C)NC)C(=O)N1C[C@@H](O)C[C@H]1Cc1c(-c2[nH]c3cc(F)ccc3c2C[C@H]2C[C@H](O)CN2C(=O)[C@H](CC)NC(=O)[C@H](C)NC)[nH]c2cc(F)ccc12`, the Potency [1] was “inactive” and the Potency [2] was “inactive”.

In the case of `CNc1nc(Nc2ccc(C(=O)N3CCOCC3)cc2OC)ncc1Cl`, the Potency [1] was “inactive”, the Potency [2] was “inactive” and the Potency [3] was “inactive”.

In the case of `CO[C@H]1O[C@@H]2O[C@@]3(C)CC[C@@H]4[C@@H](C)CC[C@@H]([C@H]1C)[C@@]24OO3`, the Potency [1] was “inactive”, the Potency [2] was “inactive” and the Potency [3] was “inactive”.

With `CNC(=O)c1cc(COc2nnc(Nc3ccc(Cl)cc3)c3ccoc23)ccn1` the Potency [1] was “inactive” and the Potency [2] was “inactive”.

For `NC(=O)c1ccc(N(C(N)=O)c2c(F)cccc2F)nc1-c1ccc(F)cc1F`, the Potency [1] was “inactive”, the Potency [2] was “inactive” and the Potency [3] was “inactive”.

For `CCC[C@@H](NC(=O)[C@@H]1[C@H]2CCC[C@@H]2CN1C(=O)[C@@H](NC(=O)[C@@H](NC(=O)c1cnccn1)C1CCCCC1)C(C)(C)C)C(=O)C(=O)NC1CC1`, the Potency [1] was “inactive” and the Potency [2] was “inactive”.

With `CC(=O)NCCC(=O)N[C@@H](CCC(N)=O)C(=O)N[C@@H](CO)C(=O)N[C@@H](CCC(N)=O)C(=O)N[C@@H](CCC(N)=O)C(=O)N[C@H](C(=O)N[C@@H](Cc1ccccc1)C(=O)N[C@]1(C)CCCCCCC=CCCC[C@@](C)(C(=O)N[C@@H](CCC(N)=O)C(=O)N[C@@H](CC(N)=O)C(N)=O)NC(=O)[C@H](CC(C)C)NC(=O)[C@H](CC(C)C)NC(=O)[C@@H](CCCNC(=N)N)NC(=O)[C@H](Cc2c[nH]c3ccccc23)NC(=O)[C@H](CC(C)C)NC(=O)[C@H](CC(N)=O)NC1=O)[C@H](C)O` the Potency [1] was “inactive” and the Potency [2] was “inactive”.

With `O=C(O)CCNc1cc(N2CCc3ccccc3CC2)nc(-c2ccccn2)n1` the Potency [1] was “inactive” and the Potency [2] was “inactive”.

In the case of `O=C(O)CCC=CCC[C@@H]1[C@H](N2CCCCC2)[C@@H](O)C[C@@H]1OCc1ccc(-c2ccccc2)cc1`, the Potency [1] was “inactive” and the Potency [2] was “inactive”.

In the case of `Cn1c(=O)c(-c2c(Cl)cccc2Cl)cc2cnc(Nc3cccc(C(=O)O)c3)nc21`, the Potency [1] was “inactive”, the Potency [2] was “inactive and 4.61 µM (active)” and the Potency [3] was “inactive”.

With `N=C1SC(=Cc2ccc(-c3ccc4c(c3)C(=O)NC4=O)o2)C(=O)N1c1ccc(Br)cc1` the Potency [1] was “inactive”, the Potency [2] was “inactive” and the Potency [3] was “inactive”.

With `CNC(=O)c1cc(Oc2ccc(NC(=O)Nc3ccc(Cl)c(C(F)(F)F)c3)c(F)c2)ccn1` the Potency [1] was 18.4 µM (active) and the Potency [2] was “inactive and 16.4 µM (active)”.

With `COc1nccc(-c2c(-c3ccc(F)cc3)ncn2C2CCC(O)CC2)n1` (stereo not drawn) the Potency [1] was “inactive” and the Potency [2] was “inactive”.

For `O=C1C(c2c(O)[nH]c3ccccc23)=Nc2ccccc21`, the Potency [1] was “inactive” and the Potency [2] was “inactive”.

With `CC(C)CN(C[C@@H](O)[C@H](Cc1ccccc1)NC(=O)O[C@H]1CO[C@H]2OCC[C@H]21)S(=O)(=O)c1ccc(N)cc1` the Potency [1] was “inactive”, the Potency [2] was “inactive” and the Potency [3] was “inactive”.

In the case of `CCC(=O)OCC(=O)[C@@]1(OC(=O)CC)[C@@H](C)C[C@@H]2[C@H]3CCC4=CC(=O)C=C[C@]4(C)[C@@]3(F)[C@@H](O)C[C@@]21C`, the Potency [1] was “inactive”.

For `C[C@]12CC[C@@H]3c4ccc(O)cc4CC[C@H]3[C@H]1[C@@H](O)[C@@H](O)[C@H]2O`, the Potency [1] was “inactive”, the Potency [2] was “inactive” and the Potency [3] was “inactive”.

For `CN[C@@H](C)[C@H]1[C@H](O)C[C@@]2(C)[C@@H]3CC[C@H]4C(C)(C)[C@@H](NC)CC[C@@]45C[C@@]35CC[C@]12C`, the outcome [1] was “inactive [at 9.29 µM]” and the Potency [2] was “inactive”.
